Laboratory results as given in the supplement of paper PMC8728848.
About 410 targets per protein were measured; listed, in parts, are those with the strongest signals and a random draw of the rest.

How the values were obtained:
Test in all cases: glycan array binding signal (z-score within array); higher = stronger binding
Conditions in all cases: glycan notation: IUPAC condensed, linker removed
GalNAc6S(b1-4)GlcNAc = target: GalNAc6S(b1-4)GlcNAc
Outline: (§1)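 Glycan array data were curated from 3228 arrays in the Consortium for Functional Glycomics database and kept only where the protein sequence was available. Glycan names were converted to IUPAC-condensed notation, and columns mapping to the same glycan were averaged. The binding signal is a within-array Z-score, averaged across arrays of the same protein sequence at different concentrations or buffers and across linkers. Negative Z-scores can be read as non-binding.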

Glc(b1-4)Glc = target: Glc(b1-4)Glc
Outline: as §1

[1] = target: GlcNAc(b1-3)Gal(b1-3)GalNAc
Outline: as §1

GlcNAc(b1-3)Gal(b1-4)Glc = target: GlcNAc(b1-3)Gal(b1-4)Glc
Outline: as §1

[2] = target: GlcNAc(b1-3)Gal(b1-4)GlcNAc(b1-2)[GlcNAc(b1-3)Gal(b1-4)GlcNAc(b1-6)]Man(a1-6)[GlcNAc(b1-3)Gal(b1-4)GlcNAc(b1-2)Man(a1-3)]Man(b1-4)GlcNAc(b1-4)GlcNAc
Outline: as §1

[3] = target: GlcNAc(b1-3)Gal(b1-4)GlcNAc(b1-3)Gal(b1-4)GlcNAc
Outline: as §1

[4] = target: GlcNAc(b1-4)GlcNAc(b1-4)GlcNAc(b1-4)GlcNAc(b1-4)GlcNAc(b1-4)GlcNAc
Outline: as §1

[5] = target: GlcNAc6S(b1-3)Gal(b1-4)GlcNAc
Outline: as §1

[6] = target: Neu5Ac(a2-3)Gal(b1-3)GalNAc
Outline: as §1

[7] = target: Neu5Ac(a2-3)Gal(b1-3)GlcNAc(b1-2)Man(a1-3)[GlcNAc(b1-4)][Neu5Ac(a2-3)Gal(b1-3)GlcNAc(b1-2)Man(a1-6)]Man(b1-4)GlcNAc(b1-4)GlcNAc
Outline: as §1

[8] = target: Neu5Ac(a2-3)Gal(b1-4)GlcNAc(b1-2)[Neu5Ac(a2-3)Gal(b1-4)GlcNAc(b1-4)]Man(a1-3)[GlcNAc(b1-4)][Neu5Ac(a2-3)Gal(b1-4)GlcNAc(b1-2)[Neu5Ac(a2-3)Gal(b1-4)GlcNAc(b1-6)]Man(a1-6)]Man(b1-4)GlcNAc(b1-4)GlcNAc
Outline: as §1

[9] = target: Neu5Ac(a2-3)Gal(b1-4)GlcNAc(b1-3)Gal(b1-4)GlcNAc(b1-2)Man(a1-3)[Neu5Ac(a2-3)Gal(b1-4)GlcNAc(b1-3)Gal(b1-4)GlcNAc(b1-2)Man(a1-6)]Man(b1-4)GlcNAc(b1-4)GlcNAc
Outline: as §1

[10] = target: Neu5Ac(a2-3)Gal(b1-4)GlcNAc(b1-3)Gal(b1-4)[Fuc(a1-3)]GlcNAc
Outline: as §1

[11] = target: Neu5Ac(a2-3)Gal(b1-4)[Fuc(a1-3)]GlcNAc(b1-2)Man
Outline: as §1

[12] = target: Neu5Ac(a2-3)Gal(b1-4)[Fuc(a1-3)]GlcNAc(b1-3)GalNAc
Outline: as §1

[13] = target: Neu5Ac(a2-3)Gal6S(b1-4)[Fuc(a1-3)]GlcNAc
Outline: as §1

[14] = target: Neu5Ac(a2-3)[GalNAc(b1-4)]Gal(b1-4)GlcNAc(b1-3)GalNAc
Outline: as §1

[15] = target: Neu5Ac(a2-6)Gal(b1-4)GlcNAc(b1-2)Man
Outline: as §1

[16] = target: Neu5Ac(a2-6)Gal(b1-4)GlcNAc(b1-2)Man(a1-6)[GlcNAc(b1-2)Man(a1-3)]Man(b1-4)GlcNAc(b1-4)GlcNAc
Outline: as §1

[17] = target: Neu5Ac(a2-6)Gal(b1-4)GlcNAc(b1-2)[Neu5Ac(a2-6)Gal(b1-4)GlcNAc(b1-4)]Man(a1-3)[GlcNAc(b1-4)][Neu5Ac(a2-6)Gal(b1-4)GlcNAc(b1-2)[Neu5Ac(a2-6)Gal(b1-4)GlcNAc(b1-6)]Man(a1-6)]Man(b1-4)GlcNAc(b1-4)GlcNAc
Outline: as §1

[18] = target: Neu5Ac(a2-6)Gal(b1-4)GlcNAc(b1-2)[Neu5Ac(a2-6)Gal(b1-4)GlcNAc(b1-6)]Man(a1-6)[Neu5Ac(a2-6)Gal(b1-4)GlcNAc(b1-2)Man(a1-3)][GlcNAc(b1-4)]Man(b1-4)GlcNAc(b1-4)GlcNAc
Outline: as §1

[19] = target: Neu5Ac(a2-6)Gal(b1-4)GlcNAc(b1-3)Gal(b1-4)GlcNAc(b1-3)Gal(b1-4)GlcNAc(b1-2)Man(a1-3)[Neu5Ac(a2-6)Gal(b1-4)GlcNAc(b1-3)Gal(b1-4)GlcNAc(b1-3)Gal(b1-4)GlcNAc(b1-2)Man(a1-6)]GalNAc
Outline: as §1

[20] = target: Neu5Ac(a2-8)Neu5Ac(a2-3)[GalNAc(b1-4)]Gal(b1-4)Glc
Outline: as §1

[21] = target: Neu5Ac(a2-8)Neu5Ac(a2-8)Neu5Ac(a2-3)Gal(b1-4)Glc
Outline: as §1

[22] = target: Neu5Ac(a2-8)Neu5Ac(a2-8)Neu5Ac(a2-8)Neu5Ac(a2-3)[GalNAc(b1-4)]Gal(b1-4)Glc
Outline: as §1

[23] = target: Neu5Ac(a2-8)Neu5Gc(a2-3)Gal(b1-4)GlcNAc
Outline: as §1

Neu5Ac(b2-6)GalNAc = target: Neu5Ac(b2-6)GalNAc
Outline: as §1

Neu5Gc(a2-6)GalNAc = target: Neu5Gc(a2-6)GalNAc
Outline: as §1

B1: PX9896A-bth-573-26-573 (Bacteroides thetaiotaomicron) (protein)
chain: ETNNLKTKEDMYKYFGTSKSMLTHVYSYMPQGYQLFATSGGIFTEDRYSMRDCASDDGEFGAYADNIQNTNNGNWSPIKTYDDSWTLYRGIRAANSFIAEIAQVDFTRYEHDGQYTNWMKQLKYFPYEARVLRAHYFFELARRYGDIAMPLEVLTEEEANTIGKTPFSEVISFIVSECDDAANNLPDSYVNEPGAEIGRVTKGFAMAVKSKALLYAASKLHNPSMDTELWKKSAKAAIDIINTGLYSLDPQESANNLDSKEVVLMRINGDDSDFEMFNLPLRMTAGTRTSSLIPYSNYPSQNLVDAFETVNGYKVTLENTGWVCEDPAFDPQSPYENRDKRFYRAILANGMSFKDYTIETFKGGADDGIVSQGGSPTGYFLRKYIQEATSFEPGKEAVSKHHWVIYRYAETLLTYAESMVNAFNDVNYTDETYKYSALWAINEVRKNADMPLIPSMGKDEFMERLYNEWRVEFAFEDHRFWDVRRWKIADTTQRELYGVKIEKQADGTFNFYKNLYETRNWRDCMYLYPIPQSELYKNTNLNPQNTGW
glycan array binding signal (z-score) (GalNAc6S(b1-4)GlcNAc): -0.663
glycan array binding signal (z-score) (Glc(b1-4)Glc): 0.069
glycan array binding signal (z-score) [1]: -0.077
glycan array binding signal (z-score) (GlcNAc(b1-3)Gal(b1-4)Glc): 0.621
glycan array binding signal (z-score) [2]: 0.497
glycan array binding signal (z-score) [3]: -0.759
glycan array binding signal (z-score) [4]: -0.604
glycan array binding signal (z-score) [5]: 0.875
glycan array binding signal (z-score) [6]: -0.359
glycan array binding signal (z-score) [7]: -0.678
glycan array binding signal (z-score) [8]: -0.635
glycan array binding signal (z-score) [9]: -0.638
glycan array binding signal (z-score) [10]: -0.535
glycan array binding signal (z-score) [11]: -0.204
glycan array binding signal (z-score) [12]: 4.79
glycan array binding signal (z-score) [13]: -0.756
glycan array binding signal (z-score) [14]: -0.496
glycan array binding signal (z-score) [15]: -0.386
glycan array binding signal (z-score) [16]: -0.598
glycan array binding signal (z-score) [17]: -0.093
glycan array binding signal (z-score) [18]: -0.82
glycan array binding signal (z-score) [19]: 1.34
glycan array binding signal (z-score) [20]: -0.414
glycan array binding signal (z-score) [21]: -0.639
glycan array binding signal (z-score) [22]: 0.475
glycan array binding signal (z-score) [23]: 13.3
glycan array binding signal (z-score) (Neu5Ac(b2-6)GalNAc): -0.726
glycan array binding signal (z-score) (Neu5Gc(a2-6)GalNAc): -0.244
